Measurements taken from PubChem BioAssay (Tox21).
Records with an inconclusive call do not appear. Where a call stands in place of a potency, no number is given. Activity calls are given as the source filed them. The call rests on the fitted dose curve; in most records, active means well fitted curve in the direction sought with a large enough effect in the repeat runs; inconclusive means weak or mixed curves; inactive means no such curve, though single readings can be large; an effect the other way counts as inactive or inconclusive.

Molecular target: Nuclear receptor subfamily 1 group I member 2 (Homo sapiens) (UniProt O75469)
Experiment: Human pregnane X receptor (PXR) small molecule agonists, qHTS assay (AID 1346982); further: nearly all actives have a fitted effect of over 35% in size
Details: PXR-Luc HepG2, CYP3A4 luciferase reporter, 24 h; series mostly up to 92.4 µM
Method in brief: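 Agonist mode: luminescence from ONE-Glo after 24 h compound exposure at 37C in HepG2 cells carrying hPXR-responsive CYP3A4 luciferase, plated in charcoal-stripped serum medium 5 h beforehand.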
Potency means the concentration at half of the fitted maximal effect.

Nuclear receptor subfamily 1 group I member 2 (Homo sapiens), sequence (O75469 whole entry, looked up): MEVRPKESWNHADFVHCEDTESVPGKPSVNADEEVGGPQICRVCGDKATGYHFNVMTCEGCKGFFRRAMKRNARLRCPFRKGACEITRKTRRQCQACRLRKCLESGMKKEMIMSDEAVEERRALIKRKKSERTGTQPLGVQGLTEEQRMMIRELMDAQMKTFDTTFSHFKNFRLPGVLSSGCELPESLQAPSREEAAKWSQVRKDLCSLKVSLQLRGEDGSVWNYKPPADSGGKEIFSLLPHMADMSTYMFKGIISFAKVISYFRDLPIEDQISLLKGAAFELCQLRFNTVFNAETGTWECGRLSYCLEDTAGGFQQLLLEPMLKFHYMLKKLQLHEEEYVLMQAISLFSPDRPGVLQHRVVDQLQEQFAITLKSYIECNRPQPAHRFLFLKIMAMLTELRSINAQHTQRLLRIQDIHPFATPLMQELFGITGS

| SMILES | activation | Potency |
| --- | --- | --- |
| CCCCCCCCCCCCCOC(=O)CCSCCC(=O)OCCCCCCCCCCCCC | 3.58% [at 19 µM] (inactive) |  |
| CC(=O)OCCC1CCCCC1 |  | inactive |
| Cc1cc(CCCOc2c(C)cc(-c3noc(C(F)(F)F)n3)cc2C)on1 |  | 21.1 µM (active) |
| COc1cc(NS(=O)(=O)c2ccc(N)cc2)nc(C)n1 |  | inactive |
| Nc1ccc(N=Nc2ccc(N)cc2)cc1 |  | inactive |
| Nc1c(Cl)cc(Cl)cc1[N+](=O)[O-] |  | inactive |
| CCCCCCCCCCCSCC(=O)O |  | inactive |
| Cc1ccc(N(CC2=NCCN2)c2cccc(O)c2)cc1 |  | inactive |
| C=CC(=O)NC(C)C |  | inactive |
| FC(F)(F)C(F)(F)C(F)(F)C(F)(F)CCI |  | inactive |
| C/C(C=O)=C\c1ccccc1 |  | 30 µM (active) |
| O=C(c1ccccc1)C1CCC1 |  | inactive |
| CCCCCCCC(=O)OCCCCCC |  | inactive |
| CCOC(=O)c1ccc(NC(=O)CN2CCCCC2)cc1 |  | 23.7 µM (active) |
| CCC(Cl)CC(Cl)C(Cl)C(Cl)C(Cl)C(C)Cl (stereo unspecified) |  | 1.19 µM (active) |
| CC(CO)(CO)C(=O)O |  | inactive |
| CCC(C)(C)C(=O)O |  | inactive |

Molecular target: Cytochrome P450 2D6 (Homo sapiens) (UniProt P10635)
Experiment: Cytochrome P450 Family 2 Subfamily D Member 6 (CYP2D6) small molecule antagonists: luciferase reporter qHTS assay (AID 1671196); further: nearly all actives have a fitted effect of over 50% in size
Details: P450-Glo CYP2D6 enzyme assay, luciferin luminescence, 1 h; series mostly up to 115 µM
Method in brief: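 CYP2D6 activity was followed as luminescence from its luciferin product after a 1 h NADPH-driven reaction at room temperature. Enzyme-substrate mix and compound were pre-incubated for 10 min, and the signal was read 20 min after adding detection reagent.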

Cytochrome P450 2D6 (Homo sapiens), sequence (P10635 whole entry, looked up): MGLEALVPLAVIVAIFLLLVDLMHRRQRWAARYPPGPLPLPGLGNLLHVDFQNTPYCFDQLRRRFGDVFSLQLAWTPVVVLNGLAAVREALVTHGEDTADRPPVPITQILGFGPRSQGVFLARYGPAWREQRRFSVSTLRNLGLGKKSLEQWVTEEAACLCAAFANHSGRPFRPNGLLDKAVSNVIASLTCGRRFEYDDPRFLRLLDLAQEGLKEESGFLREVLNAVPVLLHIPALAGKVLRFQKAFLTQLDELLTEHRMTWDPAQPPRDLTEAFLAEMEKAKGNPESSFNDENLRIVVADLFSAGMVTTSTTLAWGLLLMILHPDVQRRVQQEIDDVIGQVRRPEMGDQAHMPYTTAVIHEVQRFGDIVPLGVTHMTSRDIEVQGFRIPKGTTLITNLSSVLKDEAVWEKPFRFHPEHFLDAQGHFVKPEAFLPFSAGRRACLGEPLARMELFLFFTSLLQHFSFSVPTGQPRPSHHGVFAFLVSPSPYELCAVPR

| SMILES | Potency | activity change, negative = inhibition |
| --- | --- | --- |
| O=C1NC(=O)c2cccc3cccc1c23 | inactive |  |
| SCCc1cnccn1 | inactive |  |
| CCCCCCC(CO)CCCC (stereo unspecified) | inactive |  |
| CCN(CC)CC(=O)Nc1c(C)cccc1C(=O)OC | 38.9 µM (active) |  |
| O=S(=O)(Cl)c1c(Cl)cccc1Cl | 25.1 µM (active) |  |
| c1ccc(CNc2ncnc3c2ncn3C2CCCCO2)cc1 (stereo unspecified) | inactive |  |
| CC1CCC(C(C)CS)CC1S (stereo unspecified) | inactive |  |
| CC(=O)C(C)=O | inactive |  |
| COc1ccc(C)cc1 | 17.8 µM (active) |  |
| CC(C)(C)CCCCCCOC(=O)c1ccccc1C(=O)OCCCCCCC(C)(C)C | inactive |  |
| COC(OC)OC | inactive |  |
| CC(=O)c1ccc[nH]1 | inactive |  |
| Cc1cccc(C)c1NC(=O)c1cc(S(N)(=O)=O)c(Cl)cc1O | inactive |  |
| CCN(CC)c1cccc(O)c1 | 36.3 µM (active) |  |
| O=C(O)CCC(=O)OC[C@@H](NC(=O)C(Cl)Cl)[C@H](O)c1ccc([N+](=O)[O-])cc1 | inactive |  |
| CC(C)(O)CCc1ccccc1 | inactive |  |
| CC1C(C)(C)C2=C(C(=O)CCC2)C1(C)C (stereo unspecified) | inactive |  |

| SMILES | Potency | activity change, negative = inhibition |
| --- | --- | --- |
| CCOC(=O)Oc1ccc(CCNC(=O)[C@H](CCSC)NC(C)=O)cc1OC(=O)OCC | inactive |  |
| C[C@@H]1C[C@H]2[C@@H]3CCC4=CC(=O)C=C[C@]4(C)[C@@]3(F)[C@@H](O)C[C@]2(C)[C@@]1(O)C(=O)COP(=O)(O)O | inactive |  |
| CC1=CC[C@@]23C[C@@H]1C(C)(C)[C@@H]2CC[C@H]3C | inactive |  |
| CCCCCCCCCCCCCOC(=O)CCSCCC(=O)OCCCCCCCCCCCCC |  | -6.54% [at 23.6 µM] (inactive) |
| CC(=O)OCCC1CCCCC1 | inactive |  |
| COc1cc(NS(=O)(=O)c2ccc(N)cc2)nc(C)n1 | inactive |  |
| Nc1ccc(N=Nc2ccc(N)cc2)cc1 | inactive |  |
| Nc1c(Cl)cc(Cl)cc1[N+](=O)[O-] | inactive |  |
| CCCCCCCCCCCSCC(=O)O | 31.7 µM (active) |  |
| C=CC(=O)NC(C)C | inactive |  |
| FC(F)(F)C(F)(F)C(F)(F)C(F)(F)CCI | inactive |  |
| C/C(C=O)=C\c1ccccc1 | inactive |  |
| CCCCCCCC(=O)OCCCCCC | inactive |  |
| CCOC(=O)c1ccc(NC(=O)CN2CCCCC2)cc1 | 17.4 µM (active) |  |
| CCC(Cl)CC(Cl)C(Cl)C(Cl)C(Cl)C(C)Cl (stereo unspecified) |  | -20% [at 23.6 µM] (inactive) |
| CC(CO)(CO)C(=O)O | inactive |  |
| CCC(C)(C)C(=O)O | inactive |  |
